Among all 96,000 compounds or so, about 19,000 (20%) were called active.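 Rule for the calls: active = blocking of liver enzyme CYP2C9 beyond about 50% at 5 µM (limit read from the data); inactive = the rest.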 Not all results are given here.

The target of this experiment is Cytochrome P450 2C9 (Homo sapiens) (UniProt P11712). As to the kind of experiment: blockers of cytochrome P450 2C9 activity – biochemical, luminescence, ADME assay, primary screen (AID 777). Particulars: CYP2C9 Supersomes, luciferin-H conversion, at 5 µM, active compounds read high.
Chain of Cytochrome P450 2C9 (Homo sapiens) (P11712 whole entry, looked up): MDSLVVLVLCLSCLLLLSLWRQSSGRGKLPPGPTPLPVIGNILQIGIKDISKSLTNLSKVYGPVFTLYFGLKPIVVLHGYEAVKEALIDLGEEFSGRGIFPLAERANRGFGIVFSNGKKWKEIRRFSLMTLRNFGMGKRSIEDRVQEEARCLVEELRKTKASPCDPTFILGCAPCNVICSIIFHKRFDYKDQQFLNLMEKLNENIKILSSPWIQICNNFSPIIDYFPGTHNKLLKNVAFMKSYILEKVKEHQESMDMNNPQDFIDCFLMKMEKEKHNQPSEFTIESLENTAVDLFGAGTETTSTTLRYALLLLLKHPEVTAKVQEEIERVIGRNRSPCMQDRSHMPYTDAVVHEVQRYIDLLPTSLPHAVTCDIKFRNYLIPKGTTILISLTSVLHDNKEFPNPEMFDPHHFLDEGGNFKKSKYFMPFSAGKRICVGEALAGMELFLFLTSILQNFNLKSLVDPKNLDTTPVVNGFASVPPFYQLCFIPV
As usually defined, the inhibition is the relative decrease from the control value, in per cent. Turning to `CCN(CC)S(=O)(=O)c1cccc(C(=O)NCC(=O)OCC(=O)NCc2ccccc2)c1`, the inhibition is 63.3% (active).
For `CCOC(=O)c1[nH]c2c(c1C)C(=O)CC(c1ccc(N(C)C)cc1)C2` (stereo not drawn) the value was 36.2% (inactive).
With `Cn1nc(-c2ccc(Cl)cc2)c2cc(C(=O)NCc3ccco3)sc21`, the inhibition is 43.4% (inactive).
With `Cc1ccsc1C(=O)OCC(=O)c1cc2ccccc2o1`, the inhibition is -30.4% (inactive).
Regarding `Cn1nc(C(F)(F)F)c(C(=O)Nc2cccc(C(F)(F)F)c2)c1SCc1ccc(Cl)cc1`, the inhibition was 97.5% (active).
In the case of `COc1ccc(OC)c(C(=O)c2coc3ccc(O)c(CN4CCOCC4)c23)c1`, the inhibition is 22% (inactive).
Consider `COC(=O)c1sccc1NC(=O)CCC1CCCC1`, for which the inhibition is -11.7% (inactive).
Turning to `COc1ccc(N2CCN(C(c3cc4ccc(C)cc4[nH]c3=O)c3nnnn3C3CCCC3)CC2)cc1` (stereo not drawn), the inhibition was 75.7% (active).
In the case of `COC(=O)c1cc(NC(=O)C2C3C=CC(C3)C2C(=O)O)cc(C(=O)OC)c1` (stereo not drawn), the inhibition is 64.3% (active).
In the case of `Clc1ccc(-n2nnnc2CN2CCCCC2)cc1Cl` it was 12.4% (inactive).
In the case of `COC(=O)c1c(C)c(C)nc(N)c1C#N` it was -10.8% (inactive).
For the compound `COc1cccc(-n2cc(C(=O)O)c3ccccc3c2=O)c1`, the inhibition was 0.5% (inactive).
As for `CCN(CC)c1ccc(C2C3CCCCC3(O)CCN2CC(=O)Nc2ccccc2)cc1` (stereo not drawn), the inhibition was 1.4% (inactive).
As to `Cc1n[nH]c(=O)n1-c1ccc(Oc2ccccc2)cc1`, the inhibition was 0.7% (inactive).
Consider `CCOC(=O)CSc1ncc(-c2cccc(Cl)c2)cn1`, for which the inhibition was 14.2% (inactive).
For `CCSc1nc(=S)n(CC)c(C)c1C(C)=O` the value was -26.9% (inactive); for `COc1ccc(CCNC(=O)CSc2nnc(CNC(=O)c3cccs3)o2)cc1OC`, 17.8% (inactive).
Regarding `Cc1ccc(C)n1-c1ccncc1`, the inhibition is 40.5% (inactive).
As for `N#Cc1ccc(OCCN2C(=O)NC3(CCSC3)C2=O)cc1` (stereo not drawn), the inhibition is -24.2% (inactive).
For `COC(=O)c1ccc(Oc2nc(Nc3ccc(F)cc3)nc(N3CCCC3)n2)cc1` the value was 31.9% (inactive).
As for `CCOC(=O)N1CCN(C(=O)C2CCN(S(C)(=O)=O)CC2)CC1`, the inhibition is -10.2% (inactive).
Take `CCOC(=O)C(=O)Nc1nc(-c2ccccc2)c(CC)s1`: the inhibition is 2.4% (inactive).
Regarding `Cc1ccc(S(=O)(=O)NCc2nc3ccccc3c(=O)n2N)cc1`, the inhibition was -7.2% (inactive).
Consider `O=c1ccc2cc(S(=O)(=O)N3CCN(c4ccccc4)CC3)ccc2o1`, for which the inhibition was 5.5% (inactive).
Take `C=CCNC(=O)CSc1nc2sc(C)c(C)c2c(=O)[nH]1`: the inhibition was 58.1% (active).
Consider `O=C(Nc1ccn(Cc2ccccc2F)n1)c1ccc(COc2ccc(Cl)cc2Cl)o1`, for which the inhibition is 92.6% (active).
With `O=C(Nc1ccccc1F)c1cc(S(=O)(=O)N2CCCCC2)cs1`, the inhibition is 75.6% (active).
Turning to `Cc1ccc(CNC(=O)CCCNC(=O)c2ccc(Cl)cc2)n1C`, the inhibition was 80.5% (active).
In the case of `Cc1nn(CC(=O)Nc2nc3ccccc3s2)c(C)c1[N+](=O)[O-]` it was 89.2% (active); in that of `O=C(NC1CCc2ccccc21)C12CN(Cc3ccccc3)CC1C(c1cccc([N+](=O)[O-])c1)=NO2` (stereo not drawn), 42.7% (inactive).
As for `Cc1ccc(-n2nc3c(c2NC(=O)CCC2CCCCC2)CS(=O)C3)cc1` (stereo not drawn), the inhibition was 12% (inactive).
As for `Cc1cc(N/C=C\C(=O)c2ccc(Cl)c(Cl)c2)no1`, the inhibition is 7.8% (inactive).
For the compound `N=c1c2c3c(sc2ncn1CCCN1CCOCC1)CCCCC3`, the inhibition is 6.9% (inactive).
In the case of `COC(=O)C1=C(C)NC(=O)NC1/C=C/c1ccccc1` (stereo not drawn) it was -0.6% (inactive); in that of `COc1ccc(CC(=O)c2ccc(O)cc2O)cc1OC`, 53.9% (active).
Turning to `CCOC(=O)c1ccc2c(c1)nc(SCC(=O)NC(C)C)n2CC`, the inhibition is 62.3% (active).
For the compound `COc1ccc(OC)c(C2N(c3ccccn3)C(=O)C3CCCN32)c1` (stereo not drawn), the inhibition is 10.9% (inactive).
On to `c1cncc(-c2nnc3n2C2(CCCCC2)Cc2ccccc2-3)c1`, for which the inhibition is 11.2% (inactive).
On to `Cc1cc(C)cc(N(CC(=O)Nc2c(C)n(C)n(-c3ccccc3)c2=O)S(C)(=O)=O)c1`, for which the inhibition was 16.3% (inactive).
Regarding `CC(C)(C)c1cc(CN2CCN(CCC#N)CC2)cc(C(C)(C)C)c1O`, the inhibition is 4.9% (inactive).
`CCN(CC)c1ccc(C(=O)OCC(=O)c2ccco2)cc1`: the inhibition is -26.4% (inactive).
For `O=C(CSc1nc(C2CC2)nc2ccccc12)Nc1ccc2c(c1)OCCO2`, the inhibition is 40.1% (inactive).
With `COC(=O)c1c(-c2cccs2)csc1NC(=O)CSc1ncnc2sc(C)c(C)c12`, the inhibition is 76.2% (active).
For `Cc1cc(NC(=O)CCC2COc3ccccc3O2)no1` (stereo not drawn) the value was 7.1% (inactive); for `Cc1cc(C)c(C#N)c(SCc2[nH]nc3c2C(c2ccccc2)C(C#N)=C(N)O3)n1` (stereo not drawn), 18.4% (inactive); for `CCc1ccc(Nc2ncc3c(n2)CC(c2ccco2)CC3=O)cc1` (stereo not drawn), 8.9% (inactive).
As for `COCCCN1C(=O)C(=O)/C(=C(/O)c2ccc3c(c2)CC(C)O3)C1c1cccnc1` (stereo not drawn), the inhibition was -1% (inactive).
`C#CC(C)(C)NC(=O)CSc1nc2c(c(=O)n(C)c(=O)n2C)n1CCCC`: the inhibition is 23.7% (inactive).
For `CC1(C)CC(=O)C=C(NCCCNC2CCCCC2)C1` the value was 1% (inactive).
In the case of `O=C(N/N=C/C=C/c1ccccc1)C1CC1(c1ccccc1)c1ccccc1` (stereo not drawn) it was 99.5% (active).
In the case of `Cc1ccccc1NC(=S)Nc1cccc([N+](=O)[O-])c1` it was 22.3% (inactive).
As for `CCCCC(=O)N/N=C(\C)CC(=O)Nc1cc(Cl)ccc1OC`, the inhibition was -51.9% (inactive).
As to `COCCNc1nc(-n2nc(C)cc2C)nc2sc3c(c12)CCCC3`, the inhibition is 16.5% (inactive).
Turning to `CCOC(=O)C1CCN(C(=O)C2CCN(S(=O)(=O)N3CCCC3)CC2)CC1`, the inhibition was 20.7% (inactive).
Regarding `O=C1CCCC2=C1C(c1ccccc1)n1c(s/c(=C/c3cccc(F)c3)c1=O)=N2` (stereo not drawn), the inhibition was 49.7% (inactive).
In the case of `CC1(C)CC(=O)C2=C(C1)N=C1SCCC(=O)N1C2c1ccc(C(F)(F)F)cc1` (stereo not drawn), the inhibition is -19.2% (inactive).
On to `CCOc1ccc(NC(=O)N(CCC(C)C)C(C)c2ccco2)cc1` (stereo not drawn), for which the inhibition was 43.6% (inactive).
In the case of `CCOCCCNS(=O)(=O)Cc1ccccc1` it was -1.6% (inactive).
In the case of `CN=C1S/C(=C\c2ccc(Sc3ccc(Cl)cc3)o2)C(=O)N1C`, the inhibition was 29.4% (inactive).
In the case of `CC(C)c1cc(C(=O)O)n[nH]1`, the inhibition was 1.1% (inactive).
As to `CCn1cc(C(=O)NCc2ccc3c(c2)OCO3)c2cc(OC)c(OC)cc2c1=O`, the inhibition was 31.5% (inactive).
In the case of `CC(=O)C1C(c2ccc(Cl)cc2)NC(=O)NC1(O)C(F)(F)F` (stereo not drawn) it was -9.5% (inactive); in that of `O=C(CNC(=O)OCc1ccccc1)Oc1cc2oc(=O)cc(-c3ccccc3)c2cc1Cl`, 75.7% (active); in that of `CCc1ccc(N2CC(C(=O)NC3=NCCS3)CC2=O)cc1` (stereo not drawn), 27.4% (inactive).
In the case of `COc1cc2c(cc1NC(=O)CN1CCN(S(=O)(=O)c3ccc(F)cc3)CC1)oc1ccccc12` it was 78.7% (active).
Take `O=C(NCc1ccco1)c1ccc(CS(=O)(=O)Cc2ccc(F)cc2)o1`: the inhibition is 40.7% (inactive).
In the case of `CN1CCN(Cc2nc3c(c(=O)n(C)c(=O)n3C)n2Cc2cccc3ccccc23)CC1` it was -8.7% (inactive); in that of `CSc1nnc(CNC(=O)c2ccccc2)n1-c1ccc(F)cc1`, -3.4% (inactive); in that of `Cc1ccc(N2CCN(c3ccc(C)cc3)C2c2ccccn2)cc1`, 1.3% (inactive).
On to `COc1cc(OC)cc(C(=O)Nc2ncc3c(n2)CC(C)(C)CC3=O)c1`, for which the inhibition was -12.1% (inactive).
For `CCOC(=O)c1c(N)c(C#N)nn1-c1ccccc1C(=O)OC` the value was -2.3% (inactive).
Consider `Cc1ccc(OC(=O)c2ccccc2C(=O)OCC(F)(F)C(F)F)cc1`, for which the inhibition is 84.1% (active).
On to `FC(F)(F)c1cccc(NC(=S)Nc2cccc(Cl)c2)c1`, for which the inhibition is -83% (inactive).
Turning to `O=C(CCC(=O)OCC(F)(F)C(F)F)NCc1ccccc1`, the inhibition was 4.8% (inactive).
In the case of `CCCCc1nc(NCCN)c(C#N)c2c1CSC(C)(C)C2`, the inhibition was 53.6% (active).
`CCOC(=O)c1csc(NC(=O)c2ccc(S(=O)(=O)N3CCCC3)cc2)n1`: the inhibition is -12.7% (inactive).
For the compound `COc1ccc(-c2nnc(SC(C)C#N)o2)cc1` (stereo not drawn), the inhibition is 13.9% (inactive).
As to `CC1CC(C)CN(CC(=O)N2c3ccccc3CCc3ccccc32)C1` (stereo not drawn), the inhibition is -3.1% (inactive).
For the compound `Cc1ccc(S(=O)(=O)NCC(=O)OCC(=O)N2CCc3ccccc32)cc1`, the inhibition is -28.2% (inactive).
In the case of `COc1ccc(/C=C2\CCCC3C2=NN(C(=O)c2scnc2C)C3c2ccc(OC)cc2)cc1` (stereo not drawn) it was 83.4% (active); in that of `CC(C)(C)c1cc(=O)n2c(nc3ccccc32)[nH]1`, 52% (active).
As to `CCC(C)n1[nH]c(=O)cc1N` (stereo not drawn), the inhibition is -5.6% (inactive).
For `CC(C)c1ccc(NC(=O)NC2CCCCC2)cc1`, the inhibition is -33.8% (inactive).
In the case of `Fc1ccccc1CCNc1nnnn1-c1ccccc1`, the inhibition was 31.4% (inactive).
For `Cc1ccc(S(=O)(=O)N2CCC(C(=O)OCC(=O)N3CC(=O)Nc4ccccc43)CC2)cc1` the value was 54.7% (active); for `Cc1nnc(SCC(=O)N/N=C/c2cn(-c3ccccc3)nc2-c2ccc(F)cc2)n1-c1ccccc1`, 29.6% (inactive); for `CCc1nnc(NC(=O)CCC(=O)O)s1`, -9.1% (inactive).
Turning to `Cn1c(=NC(=O)CSCC(=O)N2CCCCC2)sc2ccccc21`, the inhibition was -39.3% (inactive).
For the compound `CCC(=O)Nc1ccc(C(=O)Nc2cccc(OC)c2)cc1`, the inhibition is -13.5% (inactive).
As for `CCN1CCc2c(C#N)c(NCc3ccccc3)nc(NCCO)c2C1`, the inhibition is 35.5% (inactive).
On to `COc1ccc(NC(=O)C2CCCN(S(=O)(=O)c3cccc4cccnc34)C2)cc1OC` (stereo not drawn), for which the inhibition was -15.1% (inactive).
As for `CCCCN1C(=O)/C(=C2/C=CC=CN2C)SC1=S`, the inhibition is -5% (inactive).
Take `CN(C)c1ccc(/C=C2\NC(=S)N(Cc3ccccc3)C2=O)cc1`: the inhibition was 66.2% (active).
For `Cn1c(C(=O)NCCCN2CCN(c3cccc(Cl)c3)CC2)cc2c(=O)n(C)c3ccccc3c21` the value was 22.8% (inactive).
With `CC(=O)Nc1ccn(Cc2c(F)cccc2Cl)n1`, the inhibition was 6.2% (inactive).
For the compound `O=C(Cc1ncc(C(F)(F)F)cc1Cl)Nc1cccc(Br)c1`, the inhibition is 24.9% (inactive).
For `Cc1cccc(NC(=O)CN2C(=O)CNC2=O)c1`, the inhibition is -16.3% (inactive).
Regarding `O=S(=O)(c1ccc2ccccc2c1)N1CCN(S(=O)(=O)N2CCOCC2)CC1`, the inhibition is -53.6% (inactive).

The record behind these values is PubChem BioAssay AID777 (Sanford-Burnham Center for Chemical Genomics, 2007).
